In the library only some 6.3% were active in any assay of this set; here they are far more common.
ATXN2 expr inh: Primary qHTS for Inhibitors of ATXN expression | HEK-293 ATXN2-luciferase reporter, luminescence, 24 h | Potency, µM (highest dose often 57 µM), for the others: at the highest dose activity change, negative = inhibition, actives largely listed as inhibitors | 0.72% of 360,000 active; further: on the % scale 0 is the no-effect control and ±100 the full control effect; nearly all actives have a fitted effect of over 55% in size
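qHTS (up to 57 uM final) was run with 24 h compound exposure of reporter cells at 37 °C. Each well was multiplexed: SteadyGlo luminescence measured ATXN2-luciferase expression after a fluorogenic Gly-Phe-AFC viability readout (25 uM final).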
TGFb inhibitor: qHTS for Inhibitors of TGF-b; HepG2 CAGA-GFP TGF-b/SMAD3 reporter, GFP fluorescence, 18 h; TGF-beta stimulated, 500 pg/mL final; Potency, µM (titrated, usually from 46.1 µM), for the others: top-dose activity, negative = inhibition, most hits filed as inhibitors; 1.2% of 410,000 active; AID 588855, 2011; further: on the % scale 0 is the no-effect control and ±100 the full control effect; nearly all actives have a fitted effect of over 65% in size
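First, reporter cells (HEPG2 CAGA-GFP) rested 2 h at 37 degrees C. Next, compounds were pinned in and TGF-beta added to 500 pg/mL final. After 18 h, GFP was imaged per cell and summed per well.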
S2 tox: Viability Counterscreen for Primary qHTS for Inhibitors of ATXN expression; Potency, µM (doses to about 56.7 µM), actives largely listed as cytotoxic; 0.49% of 400,000 active; S2 cells (HEK-293 line with an ATXN2-luciferase reporter) viability, CellTiter-Fluor protease fluorescence, 24 h; further: nearly all actives have a fitted effect of over 40% in size
RORgamma inh: qHTS for inhibitors of ROR gamma transcriptional activity; Nuclear receptor ROR-gamma (Mus musculus), P51450; Drosophila S2 Gal4-RORgamma UAS-luciferase reporter, 20 h; Potency, µM (highest dose often 53.6 µM), for inactives: at the top dose activity change, negative = inhibition, usual class: inhibitors; 5.4% of 310,000 active; AID 2551, 2010; further: on the % scale 0 is the no-effect control and ±100 the full control effect; nearly all actives have a fitted effect of over 60% in size
Target sequence (P51450 whole entry, looked up, the tested form may be a part): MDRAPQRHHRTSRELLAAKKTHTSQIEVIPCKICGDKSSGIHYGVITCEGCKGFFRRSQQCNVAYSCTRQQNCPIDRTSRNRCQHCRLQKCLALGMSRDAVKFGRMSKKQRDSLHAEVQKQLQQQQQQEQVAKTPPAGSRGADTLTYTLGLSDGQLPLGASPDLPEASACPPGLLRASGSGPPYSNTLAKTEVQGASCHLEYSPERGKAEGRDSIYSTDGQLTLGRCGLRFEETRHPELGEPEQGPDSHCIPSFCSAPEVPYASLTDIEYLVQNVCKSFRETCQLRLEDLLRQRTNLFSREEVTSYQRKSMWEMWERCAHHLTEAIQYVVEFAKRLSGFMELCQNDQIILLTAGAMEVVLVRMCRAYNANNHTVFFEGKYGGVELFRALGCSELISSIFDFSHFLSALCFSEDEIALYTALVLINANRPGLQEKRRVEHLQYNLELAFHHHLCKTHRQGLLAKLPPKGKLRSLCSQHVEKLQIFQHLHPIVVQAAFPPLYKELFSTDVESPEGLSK
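In this cell-based reporter format, copper sulfate (700 uM final) drives Gal4–ROR gamma fusion expression from a metallothionein promoter in Drosophila Schneider cells; compounds preincubated 1 hr, reporter read after 20 hr at ambient temperature.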
HepG2 tox: qHTS for Inhibitors of TGF-b: Cytotox Counterscreen | HepG2 CAGA-GFP viability, ATP luminescence, 18 h | Potency, µM (top dose mostly 46.1 µM), without a hit: at the top dose activity change, negative = cytotoxicity, most hits filed as cytotoxic | 0.76% of 410,000 active
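HepG2 CAGA-GFP cells (1000/well, DMEM with 1% FBS) received compound, then TGF-beta at 500 pg/mL final, and were incubated 18 hours at 37 degrees C. Viability was read by CellTiter-Glo luminescence. Media-only wells were set as complete cell-killing and DMSO as no toxicity.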
Gal4-VP16 FLuc: VP16 counterscreen qHTS for inhibitors of ROR gamma transcriptional activity; Drosophila S2 Gal4-VP16 UAS-luciferase, luminescence, 20 h; Potency, µM (doses to about 53.6 µM), without a hit: at the top dose activity, negative = inhibition, hits mostly inhibitors; 3.5% of 310,000 active; AID 2546, 2010;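 further: Gal4-VP16 expression switched on by copper sulfate through the metallothionein promoter; on the % scale 0 is the no-effect control and ±100 the full control effect; nearly all actives have a fitted effect of over 50% in size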
The depositor's hits bear a star; i = inactive; ? = inconclusive; nt = no result given. The call rests on the fitted dose curve; in most records, active means well fitted curve in the direction sought with a large enough effect; inconclusive means small, poorly fitted or top-dose-only effect, or another doubt; inactive means no such curve, though single readings can be large; an effect the other way counts as inactive or inconclusive. Potency means the concentration at half of the fitted maximal effect.

SMILES	ATXN2 expr inh	TGFb inhibitor	S2 tox	RORgamma inh	HepG2 tox	Gal4-VP16 FLuc
O=C(NCc1cn(-c2ccccc2)nc1-c1ccccc1)c1ccc([N+](=O)[O-])cc1	nt	-24.4%	i	?	-9.3%	7.08µM*
Nc1ccc([N+](=O)[O-])c(C(F)(F)F)c1	6.2%	nt	i	nt	nt	nt
Nc1nc(-c2ccccc2)c(N=Nc2ccccc2Cl)s1	?	?	nt	-3.5%	-91.6%	?
COc1ccc2nc(N=Nc3ccc(O)c4ccccc34)sc2c1	14.1µM*	?	14.1µM*	1.58µM*	-12.4%	5.01µM*
C[C@H](NC(=O)c1nc[nH]c1C(=O)N[C@H](C)c1ccccc1)C(=O)OC(C)(C)C	6.3%	-14.6%	i	?	-3.2%	?
C/C(=N\NC(=O)c1n[nH]c2c1CCC2)c1cccs1	-0.3%	-0.2%	?	2.51µM*	-7.1%	3.55µM*
c1ccc(Nc2nc(-c3ccccn3)cs2)cc1	122.5%	-36.0%	i	3.55µM*	-26.7%	10µM*
CNC(=S)N1N=C(c2ccc(C)cc2)CC1c1cc(OC)ccc1OC (stereo not drawn)	-35.7%	-4.1%	i	12.6µM*	-24.0%	-21.6%
CCNC(=S)NNC(=O)C(c1ccccc1)c1ccccc1	-5.2%	-11.2%	i	3.16µM*	-9.8%	11.2µM*
CCN1CCN(CC(=O)Nc2ccc(Cl)c(S(=O)(=O)N(C)C)c2)CC1	nt	-14.8%	i	?	6.0%	?
COc1ccc(CNc2nc(NCc3ccc(OC)cc3)c3ncn(C4CCCCC4)c3n2)cc1	nt	nt	nt	?	nt	-2.8%
CCC[N+](C)(C)c1ccc(/C=C/c2ccncc2)cc1	nt	43.7%	nt	nt	-33.0%	nt
CC(=O)Nc1cccc(-c2ccnc3c2CC(C)(C(=O)Nc2ccc(Cl)c(C(F)(F)F)c2)O3)c1 (stereo not drawn)	?	?	i	nt	-21.7%	nt
COc1ccc(N/N=C(/N=Nc2nc(C)cc(=O)[nH]2)c2ccccc2)cc1	?	?	28.2µM*	?	-44.8%	5.01µM*
CC(=O)N1c2ccc(Cl)cc2C2C=CCC2C1c1cccc2ccccc12 (stereo not drawn)	?	?	?	?	-57.6%	22.4µM*
Cc1ccc(Cl)c(OCC(O)CNC(C)(C)C)c1 (stereo not drawn)	-8.2%	nt	i	nt	nt	nt
COCCNc1nc(NCc2cccc(Cl)c2)c2cnn(C)c2n1	?	-2.4%	i	nt	-6.2%	nt
OCCN(Cc1ccccc1)C(=S)NC1CCCCC1	8.4%	-6.5%	i	?	-16.1%	-1.6%
Clc1c(CSc2nc3ccccc3o2)nc2sccn12	37.0%	3.2%	i	?	-33.0%	-9.5%
Cc1ccc(OCc2occc2C(=O)O)cc1	14.1%	-3.1%	i	nt	-5.1%	nt
CC(C)Oc1ccc(CN2CCC2(C)C(=O)Nc2cnc3ccccc3c2)cc1 (stereo not drawn)	?	-7.3%	?	nt	5.2%	nt
Nc1c(C(=O)c2ccccc2)sc(Nc2ccc(Cl)c(Cl)c2)c1C(=O)Nc1ccccc1	?	?	nt	nt	7.94µM*	nt
Cc1cc(C)c(C#N)c(SCc2cn3c(C)cccc3n2)n1	9.8%	6.0%	i	11.2µM*	-4.1%	?
COc1cc(C(=O)Nc2ccccn2)cc(OC)c1OC	2.6%	2.5%	i	-9.2%	7.3%	7.2%
O=C(NCCC1CCCCN1S(=O)(=O)c1ccccc1)C(=O)Nc1ccc(F)cc1 (stereo not drawn)	-15.4%	-0.8%	?	nt	-9.4%	nt

Compound activity: PubChem BioAssay, National Center for Advancing Translational Sciences (NCATS)
